PubChem BioAssay AID488969 (Vanderbilt High Throughput Screening Facility, 2010)
Over roughly 110,000 compounds, “z-score” has its median near -0.1; the highest 2% begin near 2. This is one part of a sample in which the highest values are shown more often than they occur. Active and inactive are the calls of the source.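 How the source made its calls: active means z-score in the third read window above 3 or below -3; inactive means the rest.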

These compounds were tested against Metabotropic glutamate receptor 8 (Rattus norvegicus) (UniProt P70579) (assay: rat mGluR8 modulators via GIRK flux, primary screen, cell-based, thallium flux, HTS (AID 488969)). Conditions: HEK293 rat mGluR8, GIRK (G protein-gated inwardly rectifying potassium channel) thallium flux, FluoZin2; at 10 µM; stronger effect = higher value; submaximal glutamate (EC20) added with thallium.
Chain of Metabotropic glutamate receptor 8 (Rattus norvegicus) (P70579 whole entry, looked up): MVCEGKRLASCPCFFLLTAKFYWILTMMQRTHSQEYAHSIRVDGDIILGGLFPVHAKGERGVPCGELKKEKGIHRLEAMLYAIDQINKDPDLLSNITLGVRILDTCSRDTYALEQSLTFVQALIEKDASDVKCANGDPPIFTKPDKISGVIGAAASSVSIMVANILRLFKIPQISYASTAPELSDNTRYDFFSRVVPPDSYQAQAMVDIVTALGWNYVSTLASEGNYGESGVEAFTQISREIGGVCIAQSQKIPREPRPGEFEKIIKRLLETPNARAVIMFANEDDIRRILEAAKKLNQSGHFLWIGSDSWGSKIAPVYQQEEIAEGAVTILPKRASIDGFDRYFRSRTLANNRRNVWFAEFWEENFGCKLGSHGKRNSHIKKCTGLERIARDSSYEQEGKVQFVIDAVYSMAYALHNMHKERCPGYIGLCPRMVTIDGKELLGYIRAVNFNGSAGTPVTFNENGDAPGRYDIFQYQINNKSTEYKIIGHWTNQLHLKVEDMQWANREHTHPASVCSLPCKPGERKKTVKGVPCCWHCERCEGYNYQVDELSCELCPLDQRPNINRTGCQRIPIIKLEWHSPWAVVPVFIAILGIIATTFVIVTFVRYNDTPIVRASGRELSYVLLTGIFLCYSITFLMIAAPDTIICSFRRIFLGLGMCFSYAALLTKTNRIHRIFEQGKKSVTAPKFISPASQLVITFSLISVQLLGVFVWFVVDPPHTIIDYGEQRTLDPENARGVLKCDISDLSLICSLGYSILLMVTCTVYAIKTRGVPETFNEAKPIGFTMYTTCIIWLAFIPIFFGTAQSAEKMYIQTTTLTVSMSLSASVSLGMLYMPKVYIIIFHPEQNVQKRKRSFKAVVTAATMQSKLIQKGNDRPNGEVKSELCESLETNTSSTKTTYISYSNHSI

Row | SMILES | z-score
1 | CCC(CCC(=O)Nc1ccc(S(N)(=O)=O)cc1)C(=O)O (stereo not drawn) | 0.735
2 | CCCOc1ccc(C(C(=O)OCCN(CC)CC)c2ccccc2)cc1 (stereo not drawn) | 2.43
3 | O=C(COc1cccnc1[N+](=O)[O-])Nc1cccc(S(=O)(=O)N2CCCCC2)c1 | -0.289
4 | O=C(NNC(=O)c1sccc1-n1cccc1)c1ccccc1 | 0.869
5 | CCCOc1ccc(C(=O)N2CCN(c3ccc(N)cc3Cl)CC2)cc1 | -0.235
6 | Cc1cc(-c2nn(-c3ccccc3)cc2/C=C2\SC(N)=NC2=O)ccc1OC(C)C | -0.0568
7 | Cc1ccc(N=C(NO)c2nonc2N)cc1 | -1.5
8 | COCC(=O)n1nc(NCc2ccc(OC)cc2)nc1NCc1ccc(OC)cc1 | -0.00999
9 | C=CCN(CC=C)C(=S)NCCc1ccc(OC)c(OC)c1 | -0.0119
10 | Cc1[nH]n(-c2ccccc2)c(=O)c1C=Nc1cnc2ccccc2c1 | 0.416
11 | CN(C)CCNC(=O)C1CCCNC1=O (stereo not drawn) | 0.0264
12 | O=C(COc1ccccc1)Nc1nnc(-c2ccc3c(c2)CCCC3)o1 | 1.27
13 | Brc1ccccc1-c1nnc2sc(Cc3ccccc3)nn12 | -2.32
14 | CSc1nc(N2CCOCC2)c2c(c1C#N)CC(C)(C)OC2 | 2.16
15 | O=C(C1CCN(S(=O)(=O)c2cccnc2)CC1)N1CCN(C2CCCC2)CC1 | -0.318
16 | O=C(NCC(c1cccs1)N1CCOCC1)c1ccccc1NS(=O)(=O)c1ccc(Cl)cc1 (stereo not drawn) | -0.359
17 | CCN(C(=O)CN1CCN(c2ccccc2OC)CC1)c1c(N)n(Cc2ccccc2)c(=O)[nH]c1=O | 0.391
18 | Cc1csc(SCC(=O)Nc2nc(-c3ccccc3)cs2)n1 | 1.07
19 | CCc1ccc(/C=C/C(=O)c2cc(Br)ccc(=O)c2O)cc1 | 2.17
20 | O=C(O)c1cc2c(ccc3ccccc32)[nH]1 | -0.467
21 | Cn1ncc(Cl)c1C(=O)Nc1ccncc1 | 0.243
22 | COc1cc(NC(=O)C2CCCCC2)c2ncccc2c1 | -0.248
23 | CCCCc1ccc(NC(=S)Nc2ccc(Cl)c(S(=O)(=O)N(C)C)c2)cc1 | 5.93 (active)
24 | CCOc1ccc(CC(=O)Nc2c(C(N)=O)oc3ccc(Br)cc23)cc1OCC | -0.0702

Row | SMILES | z-score
25 | COCCC(=O)NC12CC3CC(CC(C3)C1)C2 | -0.301
26 | CN1C(=O)NC(c2ccccc2)C2=C1CN(Cc1ccccc1)C2=O (stereo not drawn) | 7.33 (active)
27 | OC(CNCC1CCCO1)Cn1c2ccc(Br)cc2c2cc(Br)ccc21 (stereo not drawn) | 3.72 (active)
28 | COC(=O)c1cn(-c2ccc(Cl)cc2)c(=O)c2ccccc12 | -0.29
29 | O=C(N/N=C/c1ccc2cccc(OCc3ccccc3)c2n1)c1ccc(Br)cc1 | 3.65 (active)
30 | O=C(O)CCn1c(SCc2cccc3ccccc23)nc2ccccc21 | 2.1
31 | Cc1ccc(OCC(=O)c2ccc3c(c2)CCCC3)cc1C | -0.12
32 | N#Cc1ccc(N2CCc3ccccc3C2)c([N+](=O)[O-])c1 | 0.175
33 | O=c1oc2ccccc2cc1-c1csc(Nc2nc3c(F)cccc3s2)n1 | 0.848
34 | CCc1ccc(Nc2nc3ccccc3c(=O)s2)cc1 | 2.82
35 | CCOC(=O)c1nnn(CC(=O)N2N=C(c3cc(C)ccc3C)CC2c2ccc(OC)cc2)c1C(=O)OCC (stereo not drawn) | -0.378
36 | Cc1ccc(-n2cc(-c3ccc([N+](=O)[O-])cc3)[nH]c2=S)c(C)c1 | 2.99
37 | CCC1CCCCN1S(=O)(=O)c1ccc(C(=O)Nc2nnc(-c3cccs3)o2)cc1 (stereo not drawn) | 0.233
38 | CSc1nnc(-c2cc(-c3ccc(C)cc3)nc3ccccc23)o1 | -0.0721
39 | O=[N+]([O-])c1ccc(Cl)c(S(=O)(=O)N2CCCCCC2)c1 | -0.0418
40 | Cc1sc2nc(C3CC3)nc(SCC(=O)N3CC(=O)Nc4ccccc43)c2c1C | 3.69 (active)
41 | Cc1cccc(N2C(=O)CS/C2=N\NC(=O)c2ccc(Br)cc2)c1C | 1.16
42 | CCOC(=O)c1sc(C)c(C(=O)NC2CCCCC2)c1N | 3.33 (active)
43 | COc1ccc(N2CCc3c(C)nc4c(OC)cc(OC)cc4c32)c(OC)c1 | 0.775
44 | S=C(N/N=C1\C2CN3CCN(C2)CC1(c1ccccc1)C3)Nc1ccccc1 | 0.425
45 | CCn1c(O)c(N=NC(=O)CNc2cccc(C)c2)c2ccccc21 | 1.4
46 | S=C(Nc1ccc(Cl)cc1)N1CCCC1 | 0.113
47 | O=C(CSc1ccccc1)N(c1ccc(Br)cc1)c1nccs1 | 9.08 (active)
48 | CC1SC(c2ccccc2Cl)NC1=O (stereo not drawn) | -0.0543

Row | SMILES | z-score
49 | OC1(c2ccc(OC(F)F)cc2)CSC(=Nc2cccnc2)N1C1CC1 (stereo not drawn) | -0.02
50 | Cc1[nH]nc2c1C(c1ccccc1F)NC2=O (stereo not drawn) | 2.74
51 | COc1cc(O)c(C(C)=O)cc1OC | 0.68
52 | Cn1c2ccccc2c2c(C(=O)N3CCN(C(=O)c4ccco4)CC3)cn(C3CCCCC3)c(=O)c21 | -0.126
53 | O=C1[C@@H]2[C@H](C(=O)N1Cc1ccco1)[C@H]1C=C[C@@H]2C1 | -0.0939
54 | CCn1c2ccccc2c2cc(NC(=O)C/C(C)=N/NC(=O)c3ccccc3N)ccc21 | -0.0756
55 | CC1CC(C)(C)NC(=S)N1CC(=O)N(C)Cc1ccccc1 (stereo not drawn) | -0.189
56 | COc1ccc(S(=O)(=O)Nc2cccc(NC(C)=O)c2)cc1 | 0.142
57 | O=C(COC(=O)c1ccc2c(c1)C(=O)N(c1cccc3ncccc13)C2=O)c1ccc(Cl)cc1 | -0.619
58 | c1ccc(COc2ccc(OCCCN3CCCCC3)cc2)cc1 | 2.89
59 | COc1ccccc1-n1c(CNC(=O)COc2ccccc2)n[nH]c1=S | 2.71
60 | Cc1cccc2c(=O)cc(C)n(Cc3ccccc3)c12 | -0.148
61 | CC(C)c1nc(N2CCOCC2)c(C#N)c2c1CCC2 | 0.532
62 | CCC(=O)Nc1cc2nn(-c3ccccc3)nc2cc1Cl | 0.0874
63 | c1ccc(Oc2cccc(CN3CCCCC3)c2)cc1 | -0.282
64 | O=C(COc1ccc(Cl)cc1)Nc1c(-c2cccs2)nc2ccccn12 | -0.182
65 | CCCCn1c(-c2csc(C(C)C)c2)n[nH]c1=S | 6.36 (active)
66 | OCc1ccc(O)c2ncccc12 | 0.138
67 | O=C(NCc1ccncc1)C1CCCN(S(=O)(=O)Cc2ccccc2)C1 (stereo not drawn) | -0.193
68 | Nc1nnc(SCC(=O)c2ccco2)s1 | -0.0604
69 | NS(=O)(=O)c1ccc(CCNC(=O)C2CCN(S(=O)(=O)c3cnc[nH]3)CC2)cc1 | -0.00955
70 | Cc1ccc(NC(=O)COC(=O)CNC(=O)c2ccc(Br)cc2)c(C)c1 | -0.336
71 | Cc1nc(NC(C)C(=O)O)c2nc(C)oc2n1 (stereo not drawn) | -0.0905
72 | Cc1ccc(NC2=NC(=S)N(CC#N)C23CCCCC3)cc1 | 3.98 (active)

Row | SMILES | z-score
73 | CC12CNCC(C)(CN(C(c3ccccc3)c3ccccc3)C1)C2 | 1.25
74 | CC(C)=C1SC(N2CCCCC2)=NC1=O | 1.93
75 | CCOC(=O)C1=C(C)NC(C)=C(C(=O)OCC)C1c1ccc(Br)o1 | -0.356
76 | Cc1cc(C)cc(OCC(=O)Nc2ccc3c(c2)C(=O)c2ccccc2C3=O)c1 | -0.124
77 | Cc1cccc(N2C(=O)CC(Sc3nc(-c4ccccc4)c4cc(Cl)ccc4n3)C2=O)c1 (stereo not drawn) | -0.887
78 | Cc1ccc(NC(=O)Cc2ccccc2Cl)cc1S(=O)(=O)N(C)C | 12.9 (active)
79 | Cn1cc(CCC(=O)NCc2ccc3c(c2)OCO3)c2ccccc21 | 3.75 (active)
80 | COC(=O)Cc1[nH]nc2c1C(c1c[nH]c3ccccc13)C(C#N)=C(N)O2 (stereo not drawn) | -0.415
81 | CCOC(=O)C1CCCN(C(=O)CN2C(=O)COc3ccc(C(C)(C)C)cc32)C1 (stereo not drawn) | -1.06
82 | Cn1c(=O)oc2cc(S(=O)(=O)NCCN3CCN(c4ccccc4F)CC3)ccc21 | -0.14
83 | c1cc(-c2nnc3n2CCCCC3)ccn1 | 0.91
84 | CS(=O)(=O)Nc1ccc(C(=O)NCCC2=CCCCC2)cc1 | 1.28
85 | C=C(C)CNC(=S)N/N=C(\C)c1ccc(Cl)s1 | 2.26
86 | Cc1ccc(/C=N/n2c(-c3cccnc3)n[nH]c2=S)s1 | -0.311
87 | O=C(NCCc1ccc(Cl)cc1)C1CCCN(S(=O)(=O)c2cnc[nH]2)C1 (stereo not drawn) | 0.0211
88 | Cc1cccc(NC2=NC(=S)N(c3ccc(C(=O)O)cc3)C23CCCCC3)c1 | -0.194
89 | CCN(CC)C(=O)C(=O)N/N=C/c1cccs1 | -0.0972
90 | CCCNc1nc(N2CCOCC2)nc(N2CCOCC2)n1 | -0.0765
91 | Cc1ccc(Cn2nnc3c(=O)[nH]c(C4CCN(S(=O)(=O)c5cc(C)ccc5C)CC4)nc32)cc1 | 0.616
92 | CCOCCCNC(=O)CCCOc1ccccc1 | 0.0157
93 | CCC1=NN(C(=O)c2ccc(C)cc2)C(O)(c2ccc(Br)cc2)C1 (stereo not drawn) | 0.175
94 | Cc1ccc2c(Cl)cc(Cl)c(OCC(=O)Nc3ccc(C)c(S(=O)(=O)N(C)C)c3)c2n1 | 2.31
95 | CCN(CC)c1ccc2cc(-c3nnc(-c4ccncc4)o3)c(=O)oc2c1 | -1.17
96 | CSc1ccc(N2CCN(CCCNC(=O)Nc3ccccc3F)CC2)cc1 | 0.699

Row | SMILES | z-score
97 | CNC(=S)N/N=C(\C)c1ccc(C)c(C)c1 | 1.2
98 | CC(=O)Nc1ccc(S(=O)(=O)NCCC(=O)Nc2ccc(C)c(Cl)c2)cc1 | -0.0921
99 | Cc1ccc(-c2c(C)sc(NC(=O)C3C4CCC(O4)C3C(=O)O)c2C(=O)OC(C)C)cc1 (stereo not drawn) | 4.99 (active)
100 | COCCCN1C(=O)c2ccccc2C1C(=O)NC1CCCCCC1 (stereo not drawn) | 0.0327
101 | O=C(c1scc2c1CCCC2)N1CCCCC1 | -0.475
102 | O=C(Nc1ccc(O)c(-c2nc3ccccc3o2)c1)C1(c2ccc(Br)cc2)CCCC1 | -0.297
103 | Cc1cc(C)n(C(=O)c2ccc(C)c(F)c2F)n1 | -0.238
104 | COc1ccc(S(=O)(=O)Nc2ccc(C)cc2)cc1OC | -0.166
105 | CC(=O)Nc1ccc(NC(=O)Cc2sc(C)nc2-c2ccc(C)cc2)cc1 | -0.345
106 | CN(C)c1ccnc(-n2cccc2/C=N/OCc2cccc(F)c2)c1C#N | -0.0405
107 | O=C(NC(=S)Nc1nc(-c2ccccc2)cs1)c1cccs1 | 1.03
108 | c1ccc(CNn2c(N3CCOCC3)nc3ccccc32)cc1 | 0.241
109 | OCCN(Cc1ccccc1)CC1CCCCC1 | 0.614
110 | COc1ccc(CCNC(=O)c2nonc2N)cc1 | -0.242
111 | CCOc1c(OC(C)=O)ccc(/C=C/c2ccc3cccc(OC(C)=O)c3n2)c1[N+](=O)[O-] | -0.227
112 | CCC(=O)NC(=S)Nc1cccc(NC(=O)c2ccc(Cl)cc2Cl)c1 | 0.179
113 | CCOC(=O)c1nn(-c2ccc(OCC)cc2)c(C)c1C(C)=O | 0.0801
114 | Cc1ccsc1C(=O)NNC(=O)Nc1ccc(Cl)c(Cl)c1 | -0.13
115 | COc1ccc(OC)c(NC(=O)Cn2c(CCC(=O)O)ccc2-c2cccs2)c1 | -0.116
116 | CNc1c([N+](=O)[O-])cnn1-c1ccc(Cl)cc1Cl | -0.197
117 | COc1cccc(C(=O)/C=C/c2ccc(SC)cc2)c1 | 0.0506
118 | CCOC(=O)C1=C(NC(=S)NC(=O)c2ccccc2)c2ccccc2CC1(C)C | 5.58 (active)
